# Results published in PubChem BioAssay AID449739 (Vanderbilt High Throughput Screening Facility, 2010).
# The whole screen tested about 100,000 compounds, of which about 4,200 (4.2%) were called active. Only a selection was taken, and actives are over-represented in it overall. Unmarked numbers belong to inactive results.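 Rule for the calls: active = single-dose well whose peak fluorescence ratio is a statistical outlier from its plate by either plate-standardised score or position-corrected B-score; inactive = the rest.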
# Target: Voltage-dependent T-type calcium channel subunit alpha-1H (Homo sapiens) (UniProt O95180)
# Assay: Cav3.2 calcium influx blockers – cell-based, Fluo-4 calcium fluorescence, FDSS, MLSMR library, primary screen (AID 449739)
# Conditions: Cav3.2-expressing cells, at 10 µM, active compounds read low
# Voltage-dependent T-type calcium channel subunit alpha-1H (Homo sapiens), sequence (O95180 whole entry, looked up): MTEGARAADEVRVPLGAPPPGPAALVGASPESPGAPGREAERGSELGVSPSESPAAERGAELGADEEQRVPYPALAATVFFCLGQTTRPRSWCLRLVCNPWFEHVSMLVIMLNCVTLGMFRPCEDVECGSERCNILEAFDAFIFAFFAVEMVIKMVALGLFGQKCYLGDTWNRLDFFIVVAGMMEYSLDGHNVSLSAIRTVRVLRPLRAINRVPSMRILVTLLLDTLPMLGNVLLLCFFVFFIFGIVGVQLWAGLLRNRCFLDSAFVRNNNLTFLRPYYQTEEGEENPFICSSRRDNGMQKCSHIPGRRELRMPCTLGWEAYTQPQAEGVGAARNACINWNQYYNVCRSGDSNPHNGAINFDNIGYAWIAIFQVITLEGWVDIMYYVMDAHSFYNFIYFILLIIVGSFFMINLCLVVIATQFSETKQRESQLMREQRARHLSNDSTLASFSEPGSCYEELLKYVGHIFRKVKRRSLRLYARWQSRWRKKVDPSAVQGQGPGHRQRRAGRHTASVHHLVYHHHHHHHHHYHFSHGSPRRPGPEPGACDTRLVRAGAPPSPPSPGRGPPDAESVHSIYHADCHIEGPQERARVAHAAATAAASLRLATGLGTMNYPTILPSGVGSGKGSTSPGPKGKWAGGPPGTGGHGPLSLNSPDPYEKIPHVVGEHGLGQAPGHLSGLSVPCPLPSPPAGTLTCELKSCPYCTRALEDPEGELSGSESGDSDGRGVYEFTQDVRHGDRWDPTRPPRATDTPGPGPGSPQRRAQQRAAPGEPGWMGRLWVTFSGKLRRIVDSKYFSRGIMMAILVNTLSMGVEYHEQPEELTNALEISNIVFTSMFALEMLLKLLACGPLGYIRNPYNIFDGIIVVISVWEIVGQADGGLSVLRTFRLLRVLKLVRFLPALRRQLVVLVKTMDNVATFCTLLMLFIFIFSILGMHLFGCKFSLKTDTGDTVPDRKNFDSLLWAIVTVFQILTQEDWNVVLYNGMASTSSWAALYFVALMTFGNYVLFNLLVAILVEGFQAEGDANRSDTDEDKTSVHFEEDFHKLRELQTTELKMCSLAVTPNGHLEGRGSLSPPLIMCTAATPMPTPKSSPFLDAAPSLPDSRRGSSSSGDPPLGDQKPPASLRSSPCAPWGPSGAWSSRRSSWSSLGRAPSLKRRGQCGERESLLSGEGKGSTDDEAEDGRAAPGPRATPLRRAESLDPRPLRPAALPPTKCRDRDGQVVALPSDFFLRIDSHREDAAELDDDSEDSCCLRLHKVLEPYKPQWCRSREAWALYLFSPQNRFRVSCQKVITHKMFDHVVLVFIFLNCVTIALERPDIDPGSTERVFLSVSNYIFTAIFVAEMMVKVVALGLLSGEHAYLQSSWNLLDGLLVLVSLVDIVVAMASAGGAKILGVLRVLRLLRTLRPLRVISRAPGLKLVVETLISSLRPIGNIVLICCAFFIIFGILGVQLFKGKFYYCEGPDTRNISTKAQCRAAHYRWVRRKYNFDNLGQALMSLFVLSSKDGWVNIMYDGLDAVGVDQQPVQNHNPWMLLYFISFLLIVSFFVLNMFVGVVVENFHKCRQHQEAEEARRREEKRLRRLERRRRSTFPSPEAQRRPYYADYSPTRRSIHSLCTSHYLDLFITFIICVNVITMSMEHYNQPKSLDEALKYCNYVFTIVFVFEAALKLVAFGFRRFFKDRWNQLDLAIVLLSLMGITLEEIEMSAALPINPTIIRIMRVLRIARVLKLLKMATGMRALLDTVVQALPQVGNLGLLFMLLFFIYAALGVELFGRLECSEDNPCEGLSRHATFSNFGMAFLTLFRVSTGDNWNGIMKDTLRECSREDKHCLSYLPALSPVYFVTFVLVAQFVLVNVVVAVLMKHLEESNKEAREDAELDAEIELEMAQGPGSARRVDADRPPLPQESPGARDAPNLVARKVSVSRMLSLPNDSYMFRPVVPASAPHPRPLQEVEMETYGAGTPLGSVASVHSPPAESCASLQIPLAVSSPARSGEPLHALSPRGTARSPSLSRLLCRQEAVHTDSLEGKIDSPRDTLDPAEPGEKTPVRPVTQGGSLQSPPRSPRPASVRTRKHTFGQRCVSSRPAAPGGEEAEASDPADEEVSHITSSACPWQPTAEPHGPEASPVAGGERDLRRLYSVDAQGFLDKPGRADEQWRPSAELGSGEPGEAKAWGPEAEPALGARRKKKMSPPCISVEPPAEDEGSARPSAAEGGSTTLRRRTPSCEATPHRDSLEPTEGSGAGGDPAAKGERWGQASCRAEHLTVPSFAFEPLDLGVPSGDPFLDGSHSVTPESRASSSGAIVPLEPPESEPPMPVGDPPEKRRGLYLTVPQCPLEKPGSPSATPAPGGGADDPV
row,SMILES,B-score
1,Cc1nn(CC(=O)Nc2nc3ccccc3s2)c(C)c1[N+](=O)[O-],-1.65
2,O=C(NCc1ccco1)c1ccc(Cn2c(=O)c3sccc3n(Cc3ccc(F)cc3)c2=O)cc1,-3.42 (active)
3,CCOC(=O)CN1C(=O)C(=O)c2cc(C)ccc21,0.0584
4,Cc1nc2c(C(=O)NCc3ccc4c(c3)OCO4)c[nH]n2c(=O)c1Cc1ccccc1F,-5.22 (active)
5,C=C(C)C(=O)Nc1cccc(C2=NOC3(C2)C[C@H](C(N)=O)N(C(=O)C(c2ccccc2)c2ccccc2)C3)c1 (stereo partly specified),-0.703
6,CCOC(=O)c1ccccc1NC(=O)c1c(N)n(C)c(=O)[nH]c1=O,1.01
7,CC(=O)Nc1ccccc1C(=O)C(=O)Nc1ccc(F)cc1,0.288
8,C#CCOCCOCCOCCNc1nc(N2CCN(C(=O)[C@H](Cc3ccc(O)cc3)n3cc(C(N)CC(C)C)nn3)CC2)nc(N2CCN(C(=O)[C@H](CCC(=O)O)n3cc(C(N)[C@H](C)CC)nn3)CC2)n1 (stereo partly specified),-0.0524
9,Cc1cc(C(=O)NCCCc2ccccc2)no1,0.538
10,Cc1c(NC(=O)CCCOc2ccccc2)cccc1[N+](=O)[O-],-0.161
11,COCC(C)NC(=O)c1ccc(-n2nc(C(F)(F)F)cc2-c2cccs2)cc1 (stereo unspecified),-0.0574
12,O=C(Nc1ccc2c(c1)OCCO2)c1ccc(Cl)c(S(=O)(=O)N2CCCCC2)c1,-1.46
13,COC(=O)CN1C(C)=Nc2ccc(Br)cc2C1c1ccccc1 (stereo unspecified),-0.737
14,O=C(/C=C/c1cccs1)c1cc(Cl)ccc1OC(=O)N1CCOCC1,-1.17
15,COc1cccc(NC(=O)c2ccccc2SC)c1,0.424
16,Cc1cccc(OCCCC(=O)Nc2ccc(S(=O)(=O)N3CCCC3)cc2)c1,-4.11
17,CCC(=O)Nc1ccc(C(=O)Nc2cc(C)on2)cc1,0.744
18,O=C(CN1CCN(c2ccc(F)cc2)CC1)Nc1cccc(C(F)(F)F)c1,-5.59 (active)
19,C[C@@H](C(=O)N1CCNCC1)n1cc(CCC(=O)O)nn1,0.81
20,CCOC(=O)CSc1ncc(-c2cccc(Cl)c2)cn1,0.28
21,N#Cc1ccc(Oc2cc(C(F)(F)F)nc(-c3ccccn3)n2)cc1,-0.0658
22,C#CCOCCOCCOCCNc1nc(N2CCN(C(=O)[C@H](CCC(=O)O)n3cc(C(N)CO)nn3)CC2)nc(N2CCN(C(=O)[C@H](Cc3ccc(O)cc3)n3cc(C(N)[C@H](C)CC)nn3)CC2)n1 (stereo partly specified),-0.353
23,O=C(Nc1ncc2c(n1)-c1ccccc1OC2)c1ccc(Cl)cc1,-4.5 (active)

row,SMILES,B-score
1,Cc1cccc(OCc2nnc(SCn3nnc4ccccc4c3=O)o2)c1,-6.05 (active)
2,CCCc1[nH]nc2c1C(c1ccc(OC)c(Cn3nc(C)c(Br)c3C)c1)C(C#N)=C(N)O2 (stereo unspecified),-0.964
3,Cc1cnc(NC(=O)CSc2nnc(-c3ccc(Cl)cc3Cl)n2N)s1,-4.55 (active)
4,CCOc1ccc(S(=O)(=O)n2ccnc2)c2ccccc12,0.109
5,COc1ccc(NC(=O)CC2COc3ccccc3O2)c(OC)c1 (stereo unspecified),-0.874
6,O=c1c2ccccc2nc(N/N=C/c2ccccc2)n1O,-5.17 (active)
7,CCc1nnc(NC(=O)CSc2nnc(Cc3ccccc3)n2-c2ccc(OC)cc2)s1,-1.29
8,Cc1ccc(NC(=S)NC(=O)c2ccc(-c3ccccc3)cc2)cc1,-0.678
9,COc1ccc(NC(=S)N2N=CCC2c2ccccc2)cc1 (stereo unspecified),0.319
10,COc1ccc(C2/C=C\CN(CC(C)C)CC(=O)N2Cc2ccc(F)cc2)cc1 (stereo unspecified),-0.399
11,CCOC(=O)c1c(NC(=O)C(C)Sc2c[nH]c3ccccc23)sc2c1CCC2 (stereo unspecified),-0.96
12,N#Cc1ccc(-c2ccc(F)cc2)nc1Sc1ccccc1,-0.0447
13,O=C(c1ccccc1)c1cccn1CC(=O)N1CCN(c2ccc(F)cc2)CC1,-6.62 (active)
14,CN(c1ccc(C(=O)NCc2ccccn2)cc1)S(C)(=O)=O,0.091
15,Cc1nnsc1S(=O)(=O)Cc1ccccc1Cl,0.123
16,CS(=O)(=O)n1nc(-c2ccccc2)nc1NCc1ccco1,0.406
17,Cn1cccc1Cc1nnc(SCC(=O)NCCc2ccccc2)n1-c1ccc(F)cc1,-2.55
18,CS(=O)(=O)N1CCN(c2ccc(C(=O)NC3C4CC5CC(C4)CC3C5)cc2[N+](=O)[O-])CC1 (stereo unspecified),0.716
19,O=c1c2ccccc2c(-c2ccc(Br)cc2)nn1Cc1ccccc1,0.372
20,CCOc1ccc(NC(=O)CN2CCN(CC(=O)Nc3ccc(OC)cc3)CC2)cc1,1.58
21,COC(=O)CCCC1=CC2=CC(=O)C(C)(OC(=O)c3cccs3)C(=O)C2=CN1CC1CC1 (stereo unspecified),1.17
22,O=C(NCc1ccccc1)[C@H]1C[C@@H]1[C@H](NP(=O)(c1ccccc1)c1ccccc1)c1ccccc1,-4.19 (active)
23,COc1cnc(SCc2ccc(Cl)c(Cl)c2)nc1Cl,-1.35
